Data published in PubChem BioAssay AID624171 (National Center for Advancing Translational Sciences (NCATS), 2012).
The whole screen tested about 410,000 compounds, of which about 1,200 (0.29%) were called active. Not shown: some 2% with an inconclusive outcome. The call rests on the fitted dose curve; in most records, active means well fitted activation curve with a large enough effect; inconclusive means small, poorly fitted or top-dose-only effect; inactive means flat fitted curve, though single readings scatter. The list comes from a sample in which actives are over-represented; it also holds similar structures and randomly drawn compounds. A call without a number means that no potency is given here.

assay: qHTS of Nrf2 Activators; conditions: AREc32 ARE-luciferase reporter (MCF7-derived line), luminescence, 24 h; series mostly up to 46.1 µM; further: nearly all actives have a fitted effect of over 65% in size
Text: Many diseases have some form of oxidative stress injury and ties to inflammation, causing a host of problems for the patient. The antioxidant response element (ARE) plays an important role in alleviating the harmful effects of oxidative stress. The antioxidant response element (ARE) is a transcriptional regulatory element involved in the activation of genes coding for a number of antioxidant proteins and detoxifying enzymes. These enzymes work in concert to protect tissues from oxidative insults and chemical toxicities in human hepatocytes and immune cells. The protective effects of ARE activation are primarily triggered through Nrf2 (NF-E2-related factor) binding to and activating AREs. It is known that Nrf2 controls the production of over 250 antioxidant and detoxification proteins (Hu et al., 2006), thereby protecting tissues by increasing cellular antioxidant content and suppressing inflammatory signaling pathways. The transcription factor Nrf2 is a central link between oxidative chemicals, such as phenolic antioxidants and electrophilic compounds, and the activation of ARE. Nrf2 levels are constitutively low as a consequence of its interaction with Keap1, which targets its degradation (Zipper and Mulcahy, 2002). Electrophiles react with key cysteine residues in Keap1, releasing Nrf2 and allowing its translocation to the nucleus. Once within the nucleus, Nrf2 complexes with coactivators such as p300, and binds to the AREs to induce gene transcription of cytoprotective enzymes, resulting in the prevention of toxicity. Activation of Nrf2 protects tissues by increasing cellular antioxidant content and suppressing inflammatory signaling pathways. Identifying novel and potent Nrf2 activators by using the AREc32 cell line to detect ARE activation by small molecules will lead to the identification and development of probes to study protective pathways in multiple tissues. These specific probes are essential to study the ARE pathway, and eventually to determine whether this pathway does activate genes that could protect against a host of diseases, including cardiovascular diseases, obesity, diabetes, Alzheimer's, and Parkinson's disease.
This project's aim is to identify novel and potent Nrf2 activators by using the AREc32 cell line to detect ARE activation by small molecules, which will lead to the identification and development of probes to study the ARE pathway.
NIH Chemical Genomics Center [NCGC]
NIH Molecular Libraries Probe Centers Network [MLPCN]
Assay Submitter (PI): Curtis Klaassen, University of Kansas Medical Center
5 uL of 1000 cells/well of AREc32_Fluc cells are seeded into 1536-well plate in OPTI-MEM medium with 5% FBS. The plates are incubated overnight at 37 deg C with 5% CO2. Then through pin tool transfer, 23 nL of compounds are added to each well before a 24 hr incubation at 37 deg C with 5% CO2. After the addition of 2.5 uL of Steady-Glo. the plates are kept at RT for 30 min, before they are read on the ViewLux.
Potency means the concentration at half of the fitted maximal effect.

Row | SMILES | Potency
1 | CCc1ccc(N2C(=O)CN(S(=O)(=O)CC)CC2(C)C(=O)NC2CCCCC2)cc1 (centres undefined) | inactive
2 | CCOC(=O)c1c(NC(C)=O)c2c3c(sc2n1Cc1c(C)cc(C)cc1C)CCCC3 | inactive
3 | Cc1ccc2cccc(NC(=O)c3cccc4ccccc34)c2n1 | inactive
4 | C/C=C/C(=O)Nc1nnc(C(C)C)s1 | inactive
5 | C#CCSc1nnc(-c2sc3ccccc3c2Cl)o1 | 4.47 µM (active)
6 | COc1ccc2c(Cl)c(-c3nnco3)sc2c1 | inactive
7 | Cc1ccc(Cn2c(CCCNC(=O)C3CCCCC3)nc3ccccc32)cc1 | inactive
8 | CCOC(=O)c1cccc(NC(=O)c2cc(CN3CCCC3)on2)c1 | inactive
9 | Cc1cc(C(=O)N/N=C\C(Br)=C\c2ccccc2)c(C)o1 | 20 µM (active)
10 | Cc1nc(-c2ccccc2)sc1-c1nnc(C2CC2)o1 | 15.8 µM (active)
11 | CCC(CC)c1nnc(NC(=O)C2=COCCO2)s1 | inactive
12 | Cc1ccc(-c2noc(-c3nnn(-c4cccc(C(F)(F)F)c4)c3N)n2)cc1 | inactive
13 | N/C(=N\OS(=O)(=O)c1cccc([N+](=O)[O-])c1)c1ccncc1 | inactive
14 | O=C(/C=C/c1cccc([N+](=O)[O-])c1)OCC(=O)N1CCOCC1 | inactive
15 | O=C(Nc1nnc(C2CC2)s1)c1cc(Cl)sc1Cl | 20 µM (active)
16 | Cc1ccc(C)c(N2CCN(C(c3ccccc3)c3nnc(-c4ccccc4)o3)CC2)c1 (centres undefined) | inactive
17 | CCn1cc(C(=O)N2CCN(c3cc(Cl)ccc3C)CC2)c(=O)c2cc(S(=O)(=O)N3CCCC3)ccc21 | inactive
18 | CCc1ccccc1OCC(=O)Nc1nnc(C2CC2)s1 | inactive
19 | COc1cccc(C(=O)N(Cc2cccc(Cl)c2)Cc2ccco2)c1 | inactive
20 | COc1ccccc1N1CCN(S(=O)(=O)CCNC(=O)COc2ccc(F)cc2)CC1 | inactive
21 | Cc1cccc2c(=O)cc(CSc3ccccc3NC(=O)C(C)C)[nH]c12 | inactive
22 | CCNC(=O)c1cc2n(n1)CCCN(Cc1ccc(C)cc1)C2=O | inactive

Row | SMILES | Potency
23 | COc1ccc(-c2nc3c4ccccc4n(CC(=O)Nc4ccc(C(C)=O)cc4)c(=O)n3n2)cc1 | inactive
24 | O=C(COc1ccccc1F)OCc1cc(=O)n2nc(C3CCCCC3)sc2n1 | inactive
25 | Cc1ccccc1OCC(=O)Nc1c(C(=O)Nc2ccccc2F)oc2ccccc12 | inactive
26 | CCc1ccc2oc(-c3ccc(C)c(NC(=O)/C=C/c4ccco4)c3)nc2c1 | inactive
27 | COc1ccc(NC(=O)CCc2nnc3n(CC(C)C)c(=O)c4ccccc4n23)cc1OC | inactive
28 | Cc1ccc(-n2c3nc(=O)[nH]c(=O)c-3cc3c(Cl)cccc32)cc1 | inactive
29 | CCC(CC)c1nnc(NC(=O)/C=C/c2ccco2)s1 | 2.51 µM (active)
30 | COc1ccccc1CNC(=O)CCCCn1c(=O)c2ccccc2n(CC(=O)Nc2cc(Cl)ccc2C)c1=O | inactive
31 | CC1CCC2(CC1)N=C(c1ccccc1)C(=O)N2CC(=O)Nc1ccc(F)c(Cl)c1 (centres undefined) | inactive
32 | COc1ccc(CCNC(=O)CCCn2c(=O)c3ccccc3n(Cc3ccc(F)cc3Cl)c2=O)cc1OC | inactive
33 | Cc1cccc(NC(=O)CSc2nnc(CNC(=O)c3cccc(C)c3)n2-c2ccccc2)c1 | inactive
34 | COc1ccc(-n2c(C)nc3c(cnn3-c3ccc(F)cc3)c2=O)cc1 | inactive
35 | CCOc1ccc(-n2c(SCC(=O)NCc3ccccc3)nc3n[nH]c(C)c3c2=N)cc1 | inactive
36 | O=C(OCC#CCSc1nnc(-c2ccncc2)o1)c1sc2ccccc2c1Cl | inactive
37 | O=C(CSc1nc2ccc([N+](=O)[O-])cc2[nH]1)c1ccc(Cl)cc1 | 11.2 µM (active)
38 | CCn1nc(NC(=O)c2ccco2)c2cc3ccc(C)cc3nc21 | inactive
39 | COc1ccc(Cl)cc1NC(=O)CSc1nc(=O)[nH]c2c1CCCC2 | inactive
40 | COC(=O)Cn1c(O)c(N=NC(=O)OC)c2ccccc21 | inactive
41 | CCOc1ccccc1C(=O)NC1(C(F)(F)F)C(=O)Nc2c1c(=O)[nH]c(=O)n2-c1ccc(F)cc1 (centres undefined) | inactive
42 | N#CC1=C(N)Oc2c(sc3ccccc23)C1c1ccco1 (centres undefined) | 3.16 µM (active)
43 | Cc1cccc(OCC(=O)N(Cc2ccc(C(C)C)cc2)Cc2ccco2)c1C | inactive
44 | COc1ccc(Oc2c(Cl)cnn(-c3ccccc3)c2=O)cc1 | 12.6 µM (active)

Row | SMILES | Potency
45 | CC(C)(C)OC(=O)N1CCC(c2c(C(=O)N3CCc4ccccc4C3)cnn2-c2ccc(F)cc2)CC1 | inactive
46 | CCc1cc(C(=O)Nc2nnc(C3CC3)s2)sc1C | inactive
47 | O=C(c1ccncc1)N1CCN(S(=O)(=O)c2cccc([N+](=O)[O-])c2)CC1 | inactive
48 | CC1CCCCN1Cc1c(O)ccc2c(=O)c(-c3cccc(Cl)c3)c(C(F)(F)F)oc12 (centres undefined) | inactive
49 | Cc1cc(NS(=O)(=O)c2ccc(NC(=O)c3ccccc3C)cc2)nc(C)n1 | inactive
50 | Cc1ccccc1NC(=O)c1cnn(-c2ccccc2)c1NC(=O)c1ccco1 | inactive
51 | COc1cc(CCN=Cc2ccccc2O)c([N+](=O)[O-])cc1OC | inactive
52 | O=C1CSC2(C(=O)N(Cc3ccccc3)c3ccccc32)N1c1cccc(F)c1 (centres undefined) | inactive
53 | O=C(Nc1ccccc1Cl)Nc1cccc2cccnc12 | 12.6 µM (active)
54 | Fc1ccc(C(Nc2ccc(Cl)c(C(F)(F)F)c2)c2nnc(-c3ccccc3)o2)cc1 (centres undefined) | inactive
55 | COc1ccccc1-c1nnc(SCC(N)=O)o1 | inactive
56 | Fc1ccc(CSc2nnc(-c3cc4c(s3)-c3ccccc3CC4)o2)cc1 | inactive
57 | CCc1ccccc1NC(=O)c1ccc(F)c(S(=O)(=O)NC2CCCCCC2)c1 | inactive
58 | CCC(CC)c1nnc(NC(=O)C2CCN(C(=O)c3ccco3)CC2)s1 | inactive
59 | COc1ccc(-n2c(=O)c3ccccc3n(Cc3ccccc3Cl)c2=O)cc1 | inactive
60 | CCOC(=O)c1ccc(N2C(=O)c3[nH]nc(-c4ccccc4)c3C2c2ccc(C(C)C)cc2)cc1 (centres undefined) | inactive
61 | O=C(CSc1c2c(nc3ccc(Cl)cc13)CCCC2)NCc1ccco1 | 11.2 µM (active)
62 | Cc1ccccc1CS(=O)(=O)CC1Nc2ccc(C(=O)NCc3ccc(Cl)cc3)cc2NC1=O (centres undefined) | inactive
63 | CCN(CC)c1ccc(NC(=O)CN2C(=O)c3cccnc3Oc3ccc(Cl)cc32)c(C)c1 | inactive
64 | CCN1CCN(c2cc(C)c3cc(NC(=O)c4cc(Cl)ccc4OC)ccc3n2)CC1 | inactive
